The panel holds about 79,000 compounds, 15% with a hit somewhere; the sample as a whole holds those more often. Unmarked numbers belong to inactive results. Calls of active or inactive are those of the source. No stated cut-off is given here; in the data, active means growth inhibition above about 70%; inactive means the rest.
Assays:
[1] = NCI Yeast Anticancer Drug Screen. Data for the rad50 strain (AID 155);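 further: 0% = growth of vehicle-only cultures of the same strain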; conditions: S. cerevisiae rad50 strain growth inhibition; at 50.0 µM; active compounds read high
Procedure, shortened: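 Cells are treated with compound, grown, and their growth is then scored against vehicle-only cultures of the same repair-deficient yeast strain.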

[2] = NCI Yeast Anticancer Drug Screen. Data for the mec2-1 strain (AID 157); conditions: S. cerevisiae mec2-1 strain, at 50.0 µM, active compounds read high
Procedure, shortened: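 Growth inhibition is read against vehicle-treated controls after compound exposure of the mec2-1 yeast strain, which is defective in DNA damage repair or cell cycle control.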

[3] = NCI Yeast Anticancer Drug Screen. Data for the sgs1 mgt1 strain (AID 161);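 further: 0% = growth of cultures given vehicle only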; conditions: S. cerevisiae sgs1 mgt1 strain, at 50.0 µM, active compounds read high
Procedure, shortened: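 Growth of a repair-deficient yeast mutant was monitored after compound treatment and expressed as inhibition relative to vehicle-treated cultures.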

[4] = NCI Yeast Anticancer Drug Screen. Data for the cln2 rad14 strain (AID 165);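 further: 0% = growth equal to vehicle treated cultures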; conditions: S. cerevisiae cln2 rad14 strain, at 50.0 µM, active compounds read high
Procedure, shortened: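 Growth inhibition, relative to vehicle-treated controls, is the read-out. The test organism is a yeast strain with defined genetic alterations, cln2 rad14.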

[5] = NCI Yeast Anticancer Drug Screen. Data for the bub3 strain (AID 167); conditions: S. cerevisiae bub3 mutant strain, at 50.0 µM, active compounds read high
Procedure, shortened: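 Part of a panel of yeast mutants defective in DNA damage repair or cell cycle regulation. Each strain is grown with compound, and inhibition is calculated relative to solvent-treated cultures.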

[6] = NCI Yeast Anticancer Drug Screen. Data for the mlh1 rad18 strain (AID 175); conditions: S. cerevisiae mlh1 rad18 strain growth inhibition; at 50.0 µM; active compounds read high
Procedure, shortened: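 Cells of a genetically altered yeast strain, deficient in DNA damage repair, were treated with compound. Their growth was then compared with that of vehicle-treated cultures to give inhibition.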

SMILES	growth inhibition [1]	growth inhibition [2]	growth inhibition [3]	growth inhibition [4]	growth inhibition [5]	growth inhibition [6]
CC(C)=C/C(CC(O)(C(F)(F)F)C(F)(F)F)=N\O	-17.2%	4.45%	-6.5%	18.4%	-15.8%	-13.3%
CN(C)P(=O)(Nc1ccc(Cl)cc1)Nc1ccc(Cl)cc1	11.7%	-1.9%	2.1%	3.9%	12.7%	7.5%
O=C(CC1(O)C(=O)Nc2ccccc21)c1ccc(O)cc1O (stereo unspecified)	13.2%	15.4%	12.1%	26.4%	14.3%	18.6%
C=CC(=O)OCC(C)(C)COC(=O)C=C	3.3%	-34.5%	-16.7%	16.1%	19.8%	-12.6%
C=CCOC(=O)OCCO	5.95%	-0.55%	-2.8%	-34.5%	-5.5%	-15.9%
CN(C)C(CN)CC1=C(CC(CN)N(C)C)CCC1 (stereo unspecified)	-15.5%	5.25%	-5.5%	-1%	-5.25%	17.6%
O=[N+]([O-])c1cc(Cl)cc2c1-c1c(Cl)cc(Cl)cc1C2	16.8%	28.3%	7.65%	20.8%	-6.25%	4.05%
CCCS(=O)(=O)N1CCCC1	-1.25%	-15.8%	-2.1%	-34.5%	-24.4%	-19.4%
CC(=O)NC(C)c1ccc2ccccc2c1 (stereo unspecified)	-5.4%	14.8%	1.8%	7.55%	-8.5%	11.4%
O=c1/c(=C/c2ccc(Cl)cc2)sc2nc(-c3ccccc3)nn12	0.85%	7.75%	8.8%	-6.75%	-12.8%	23.6%
Nc1nc2c(c(-c3ccccc3)n1)CN(CCCC(=O)O)C2=O	5.75%	14.8%	3.7%	-3%	11.9%	-0.45%
CNC(=S)c1ccc(Cl)cc1	12.3%	-20.6%	-15.1%	-29.8%	-2.05%	11.3%
Cc1ccc(NC(=S)N(CCC#N)C2CCCCC2)cc1	-7.6%	-10.1%	16.2%	6.95%	6.3%	0.85%
Nc1ccc(COCCOCc2ccc(N)cc2)cc1	-4.35%	1.7%	-4.25%	-5.6%	2.8%	17.4%
O=P(O)(O)c1ccc(-c2ccc(P(=O)(O)O)cc2)cc1	-4.7%	2.85%	12.8%	-32.2%	2.3%	-1.75%
CC(C)C1=CC23CCC4C(C)(C(=O)O)CCCC4(C)C2CC1C1C(=O)N(CCCN(C)C)C(=O)C13 (stereo unspecified)	98.8% (active)	99% (active)	99% (active)	98.2% (active)	98% (active)	98.6% (active)
CCC1=C[C@H]2CN(CCc3c([nH]c4ccccc34)[C@@](C(=O)OC)(c3cc4c(cc3OC)N(C)[C@H]3[C@@](O)(C(=O)NC)[C@H](OC(C)=O)[C@]5(CC)C=CCN6CC[C@]43[C@@H]65)C2)C1	2.65%	-1.75%	12.8%	-2.05%	16.4%	-12.4%
O=c1[nH]nc(Cc2ccccc2)n1/N=C/c1cccnc1	28.8%	30.9%	37%	35.7%	30.2%	45.6%
CCOc1ccc(N=Nc2ccc3oc(=O)c(/C(C)=N/NC(=O)CC(=O)Nc4cccc(OC)c4)cc3c2)cc1	44.5%	36%	25.2%	-17.3%	-5%	44.1%
O=S(=O)(c1ccccc1)c1ccc(CBr)cc1	16.1%	1.85%	-10.4%	17.5%	-2.55%	-8.9%
CC(=O)Nc1ccc(-c2nnc(SCC(=O)Nc3ccccc3C)o2)cc1	-6.55%	-5.25%	-19.9%	4.65%	-8.55%	-18.1%

SMILES	growth inhibition [1]	growth inhibition [2]	growth inhibition [3]	growth inhibition [4]	growth inhibition [5]	growth inhibition [6]
O=C(Nc1ccccc1)n1cc(-c2ccccn2)c(N2CCOCC2)n1	-4.6%	-11.1%	6.15%	-64.5%	-12.9%	-14.4%
C1C[O][Ge]2([O]1)[O]CC[O]2	-24.9%	-4.95%	-16.2%	17.1%	-13.2%	-5.95%
N=C(N)SCc1cccc(Cl)c1	-20%	-14%	-4.55%	-82.1%	-9.45%	-22.6%
Cn1cnc([N+](=O)[O-])c1Sc1nc2ncccc2[nH]1	-5.6%	-7.1%	-20.1%	16.6%	-8.9%	0%
CC(CCC(=O)O)C1CCC2C3CCC4CCCCC4(C)C3CCC12C (stereo unspecified)	8.4%	41.9%	43.3%	17.3%	51.2%	49.5%
CC1(C)COC(C23C4C5C2C2C3C4C52I)=N1 (stereo unspecified)	25.9%	12.4%	11.2%	18.2%	26.6%	16.6%
CC(N=Nc1ccccc1)/N=N/c1nn[nH]n1 (stereo unspecified)	23.8%	-12.2%	-11.6%	-84%	-22%	-3.25%
C=CCOC(=O)NC1C(OC(C)[C@@H](NC(=O)OCc2ccccc2)C(=O)OC(C)(C)C)OC(COC(C)=O)C(OC(C)=O)C1OC(C)=O (stereo partly specified)	-26.9%	-23.8%	-16.4%	22.1%	-1.55%	-4.15%
OCC1=C(CO)CC=CC1	-21%	10%	2.2%	1.5%	-3.05%	28.6%
Cc1ccc2oc(=O)cc(CC(=O)O)c2c1	-6%	-8.3%	-10.4%	12.1%	-10.7%	-7.9%
CC1(C)NC(=O)N(CCCCCCN2C(=O)NC(C)(C)C2=O)C1=O	5.1%	-9.45%	5.85%	6.1%	-20.2%	8.6%
CCCCOC(=O)c1ccccc1OC	-16.1%	7.2%	-2.3%	16.9%	12.1%	-6.9%
FC1=C2C3CCC(C3)C2C1(F)F (stereo unspecified)	12.1%	4.1%	20.1%	16.9%	2.7%	17.1%
CN(c1ccccc1)S(=O)(=O)c1ccc(Cl)cc1	38%	19.1%	32.1%	11.4%	43.2%	25.9%
CCn1c(C)nc([N+](=O)[O-])c1Sc1ncn[nH]1	10.2%	-10.3%	11.2%	5.1%	-7.05%	-59.7%
COC(=O)C(/C(=N\O)C(=O)Nc1cccc(Cl)c1C)c1cnc2ccccc2n1 (stereo unspecified)	14.5%	-11.1%	8.75%	23.5%	-0.2%	12.5%
O=C1c2[nH]c3ccccc3c2CN1CCc1ccccc1	-2.4%	-15.9%	4.7%	-14.5%	-4.45%	-5.1%
O=C(O)c1ccccc1N=N/C(=N\Nc1ccccc1C(=O)O)c1ccnc2ccccc12	37.5%	10%	29.3%	11.2%	2.8%	26.9%
CCC(=O)OCCCC1CCCO1 (stereo unspecified)	7.85%	-0.55%	1.05%	-9.8%	2%	-2.05%
CCCCCCCCCCCCCCCCCC(=O)CC(=O)OCC	-1.25%	1.15%	3.5%	17.9%	-10%	4.25%
